PubChem BioAssay (NCATS)
Inconclusive results are not listed. Values without a mark were called inactive. The source made the active and inactive calls. Calls follow the shape of the dose curve; as a rule, active = well fitted cell-killing curve with a large enough effect; inconclusive = small, poorly fitted or top-dose-only effect; inactive = flat fitted curve, though single readings scatter. Residues, ends and D or L forms follow the SMILES beside them. *: point of attachment. Cbz = O=C(OCc1ccccc1)*

experiment: qHTS of pediatric cancer cell lines to identify multiple opportunities for drug repurposing: Primary screen for DAOY cells (AID 1347090); details: DAOY medulloblastoma viability, CellTiter-Glo luminescence, 48 h; series mostly up to 46 µM; activity change, negative = cytotoxic: at the top concentration; also: nearly all actives have a fitted effect of over 55% in size
Description: Drug repurposing or repositioning has been offered as a strategy for drug development in oncology programs. This approach has special potential for childhood cancers and other rare or orphan diseases, where the expected return on new drug development has been a disincentive to pharmaceuticals.
In this project we exploit the poly-pharmacology of drugs to discover new indications via phenotypic screening of a panel of 19 well-characterized cell lines derived from solid tumors seen in children and adolescents. The goal is to identify approved drugs with previously unrecognized anticancer properties that has the potential to reveal new mechanisms and biological processes involved in carcinogenesis or drug resistance. We employed a titration-based paradigm (quantitative high-throughput screening or qHTS), where all compounds were tested at multiple concentrations for their effect on cell viability. Concentration-response curves (CRCs) were derived directly from the primary screen, and both potency and efficacy values were used to identify compounds with robust bioactivity profiles. We screened the NIH Chemical Genomics Center (NCGC) Pharmaceutical Collection (NPC) and Mechanism Interrogation Plate (MIPE) small molecule collections of approved and investigational compounds against these cell lines; and measured metabolically active cells after 48 hours of compound treatment as a proxy for cell viability.
Assay Submitter: Nathalia J. Martinez, National Center for Advancing Translational Sciences, National Institutes of Health, Rockville, MD, USA; email: natalia.martinez@nih.gov
[1] Shen, M et al. Quantitative high-throughput phenotypic screening of pediatric cancer cell lines identifies multiple opportunities for drug repurposing. Oncotarget 2017 Dec 19;9(4):4758-4772. PMID 29435139.
The cells were obtained from University of North Carolina (UNC), Pediatric Preclinical Testing Program (PPT), and Coriell Institute (CI).
qHTS cell viability assay:
Cells were assayed in growth media at a density of 500-1,000 cells/well. Five microliters of cells were dispensed into 1,536-well, white, solid-bottom, TC-treated plates (Greiner Bio One) using a multidrop dispenser and incubated at 37 degrees C, 5% CO2, under a humidified atmosphere for 5 hours. Twenty-three nanoliters of compounds and controls (neutral control DMSO or positive control bortezomib at final concentration of 2.3 µM) were subsequently transferred by Kalypsys pintool. For primary screens, the MIPE collection was tested at 11-point dilutions (final concentrations range from 0.78 nM to 46 µM) and the NPC collection at 8-point dilutions (final concentrations range from 0.59 nM to 46 µM). Compounds tested in follow-up screens were assayed at 11-point dilutions. Cells were incubated for 48 hours, followed by addition of 3 uL of CellTiter-Glo (Promega). After a 15 min incubation at room temperature, samples were analyzed for luminescence intensity using a ViewLux High-throughput CCD imager equipped with clear filters.
Potency is read from the fitted curve at half-maximal effect.

Q: For CC(C)c1cnn2c(NCc3ccccc3)cc(NCCCCCCN)nc12, which Potency is on record?
A: 4690 nM (active)

Q: With CC(C)C[C@@H](C=O)NC(=O)[C@H](CC(C)C)NC(=O)[C@H](CC(C)C)NC(=O)OCc1ccccc1 (Cbz-Leu-Leu-Leu-aldehyde) as the compound, how does the Potency read?
A: 743 nM (active)

Q: For C[C@H](CCC(=O)O)[C@H]1CC[C@H]2[C@@H]3[C@H](O)C[C@@H]4C[C@H](O)CC[C@]4(C)[C@@H]3CC[C@]12C, which “activity change, negative = cytotoxic” value is on record?
A: -4.87%

Q: Which “activity change, negative = cytotoxic” value does the source give for OCCNC1CCCc2c1[nH]c1ccc(-c3ccccc3)cc21 (stereo not given) here?
A: -9.7%

Q: With COc1ccnc2[nH]cc(C(=O)C(=O)N3CCN(C(=O)c4ccccc4)C[C@@H]3C)c12 as the compound, how does the “activity change, negative = cytotoxic” value read?
A: -0.197%

Q: For O=S(=O)(O)CCSSCCS(=O)(=O)O, which “activity change, negative = cytotoxic” value is on record?
A: 6.24%

Q: Which Potency does the source give for CN[C@H]1[C@@H](O)[C@@H]2O[C@@H]3O[C@H](C)CC(=O)[C@]3(O)O[C@@H]2[C@@H](NC)[C@H]1O here?
A: 296 nM (active)

Q: Which Potency does the source give for COc1ccc(C=Cc2cc(OC)c(OC)c(OC)c2)cc1NC(=O)[C@H](N)CO here?
A: 9.3 nM (active)

Q: Which “activity change, negative = cytotoxic” value does the source give for O=C(C[C@@H]1CC=CCCC(=O)O[C@H](c2ccccc2)CNC1=O)NCc1ccc(Cl)cc1 here?
A: -9.67%

Q: With CCCCCCCCCCCCc1ccc(S(=O)(=O)Nc2nncs2)cc1 as the compound, how does the “activity change, negative = cytotoxic” value read?
A: -8.71%

Q: With C[C@@H]1[C@H](C)CC[C@]2(C(=O)O)CC[C@]3(C)C(=CC[C@@H]4[C@@]5(C)C[C@@H](O)[C@H](O)[C@@](C)(CO)[C@H]5CC[C@]43C)[C@@H]12 as the compound, how does the “activity change, negative = cytotoxic” value read?
A: -9.2%

Q: For C=C1CCC2[C@](C)(CO)C(O)CC[C@]2(C)C1CC=C1C(=O)OCC1O (stereo not given in full), which “activity change, negative = cytotoxic” value is on record?
A: -6.11% [at 92.7 µM]

Q: With COc1cc(C[C@@H](CO)[C@H](CO)Cc2ccc(O)c(OC)c2)ccc1O as the compound, how does the Potency read?
A: 469 nM (active)

Q: For CCCCCCCCCCCCCCCC(=O)OC[C@@H](NC(=O)C(Cl)Cl)[C@H](O)c1ccc([N+](=O)[O-])cc1, which “activity change, negative = cytotoxic” value is on record?
A: 9.17%

Q: Which Potency does the source give for CCOC(=O)[C@H](CCc1ccccc1)N[C@@H](C)C(=O)N1[C@@H](C(=O)O)C[C@H]2CCC[C@@H]21 here?
A: 14800 nM (active)

Q: With N#CNC(=NCCCCCCOc1ccc(Cl)cc1)Nc1ccncc1 as the compound, how does the Potency read?
A: 14800 nM (active)

Q: For Oc1cc(-c2nc(-c3ccccc3)[nH]c2-c2ccncc2)ccc1Cl, which Potency is on record?
A: 5900 nM (active)

Q: For NC(=O)c1ncn([C@@H]2O[C@H](CO)[C@@H](O)[C@@H]2O)c1N, which “activity change, negative = cytotoxic” value is on record?
A: -18.7%

Q: With CCN(CC)CCNC(=O)c1c(C)[nH]c(C=C2C(=O)Nc3ccc(F)cc32)c1C as the compound, how does the Potency read?
A: 42900 nM (active)

Q: With C[C@H](O)[C@@H]1C(=O)N2C(C(=O)O)=C(S[C@@H]3CN[C@H](CNS(N)(=O)=O)C3)[C@@H](C)[C@@H]12 as the compound, how does the “activity change, negative = cytotoxic” value read?
A: -2.75%

Q: With C[N+](C)([O-])CCNc1ccc(NCC[N+](C)(C)[O-])c2c1C(=O)c1c(O)ccc(O)c1C2=O as the compound, how does the “activity change, negative = cytotoxic” value read?
A: -24.7%

Q: Which “activity change, negative = cytotoxic” value does the source give for CC(=O)OC[C@@H]1O[C@@H](n2ccc(=O)[nH]c2=O)[C@H](OC(C)=O)[C@H]1OC(C)=O here?
A: -2.85%

Q: With NC(=O)c1ncn([C@@H]2O[C@H](CO)[C@@H](O)[C@@H]2O)c1O as the compound, how does the “activity change, negative = cytotoxic” value read?
A: 3%

Q: With COc1cc(C=CC(=O)CC(=O)C=Cc2ccc(O)c(OC)c2)ccc1O as the compound, how does the Potency read?
A: 21500 nM (active)

Q: Which Potency does the source give for CN[C@@H]1C[C@H]2O[C@@](C)([C@H]1OC)n1c3ccccc3c3c4c(c5c6ccccc6n2c5c31)C(=O)N[C@H]4O here?
A: 469 nM (active)

Q: Which “activity change, negative = cytotoxic” value does the source give for CC(=O)NC(CS)C(=O)O (stereo not given) here?
A: -1.07%

Q: For CC(C=CC(=O)NO)=C[C@@H](C)C(=O)c1ccc(N(C)C)cc1, which Potency is on record?
A: 1480 nM (active)

Q: For C[C@H](NC(=O)[C@@H](O)c1cc(F)cc(F)c1)C(=O)N[C@@H]1C(=O)N(C)c2ccccc2-c2ccccc21, which “activity change, negative = cytotoxic” value is on record?
A: -17.8%

Q: Which Potency does the source give for CNC(=O)Nc1ccc(-c2nc(N3CC4CCC(C3)O4)c3cnn(C4CCC5(CC4)OCCO5)c3n2)cc1 here?
A: 29.6 nM (active)

Q: Which “activity change, negative = cytotoxic” value does the source give for O=C(c1ccc(F)cc1)N1CCC[C@H](c2nc(-c3ccc(F)cc3)no2)C1 here?
A: -4.75%

Q: With CCCc1nc(C(C)(C)O)c(C(=O)O)n1Cc1ccc(-c2ccccc2-c2nn[nH]n2)cc1 as the compound, how does the “activity change, negative = cytotoxic” value read?
A: 1.62%

Q: Which “activity change, negative = cytotoxic” value does the source give for CN[C@H](CC(C)C)C(=O)N[C@H]1C(=O)N[C@@H](CC(N)=O)C(=O)N[C@@H]2C(=O)N[C@H]3C(=O)N[C@H](C(=O)N[C@H](C(=O)O)c4cc(O)cc(O)c4-c4cc3ccc4O)[C@H](O)c3ccc(c(Cl)c3)Oc3cc2cc(c3O[C@@H]2O[C@H](CO)[C@@H](O)[C@H](O)[C@@H]2O[C@H]2C[C@](C)(N)[C@H](O)[C@H](C)O2)Oc2ccc(cc2Cl)[C@H]1O here?
A: 1.76%

Q: Which Potency does the source give for CC(=O)O[C@@]12CO[C@H]1C[C@H](O)[C@@]1(C)C(=O)[C@H](O)C3=C(C)[C@@H](OC(=O)C(O)[C@@H](NC(=O)OC(C)(C)C)c4ccccc4)C[C@@](O)([C@@H](OC(=O)c4ccccc4)[C@@H]21)C3(C)C (stereo not given in full) here?
A: 1 nM (active)

Q: With CC1(C)[C@H](O[C@H]2O[C@H](C(=O)O)[C@@H](O)[C@H](O)[C@H]2O[C@@H]2O[C@H](C(=O)O)[C@@H](O)[C@H](O)[C@H]2O)CC[C@@]2(C)[C@H]1CC[C@]1(C)[C@H]2C(=O)C=C2[C@H]3C[C@@](C)(C(=O)O)CC[C@]3(C)CC[C@]21C as the compound, how does the “activity change, negative = cytotoxic” value read?
A: 6.15%

Q: For C#Cc1cccc(Nc2ncnc3cc(OCCOC)c(OCCO)cc23)c1, which Potency is on record?
A: 3720 nM (active)

Q: With C[C@H](NCc1ccc2c(c1)nc(NC(=O)c1ccc(-c3cn[nH]c3)s1)n2CCc1ccccc1)C(C)(C)C as the compound, how does the Potency read?
A: 2960 nM (active)

Q: For C[C@H]1COc2c(N3CCN(C)CC3)c(F)cc3c(=O)c(C(=O)O)cn1c23, which “activity change, negative = cytotoxic” value is on record?
A: 6.1%

Q: With C[C@@]12C[C@@]3(O)O[C@@H](O1)[C@]1(COC(=O)c4ccccc4)[C@@H]3C[C@@]12O[C@@H]1O[C@H](CO)[C@@H](O)[C@H](O)[C@@H]1O as the compound, how does the “activity change, negative = cytotoxic” value read?
A: 2.65%

Q: Which “activity change, negative = cytotoxic” value does the source give for CCC[C@H]1C[C@H](C(=O)N[C@@H]([C@@H]2O[C@@H](SC)[C@@H](O)[C@@H](O)[C@@H]2O)[C@H](C)Cl)N(C)C1 here?
A: 9.13%

Q: Which “activity change, negative = cytotoxic” value does the source give for Cc1cc(-c2nnc3n2CCCCC3)c(C)n1-c1ccccc1 here?
A: -0.978%
